The values below come from PubChem BioAssay (NCATS).

Values joined by “and” are separate entries in the source; they are usually repeats but may differ in a detail not shown here. Equal entries are not always repeated. Inconclusive results are not listed. Active and inactive are the calls of the source. The call rests on the fitted dose curve; in most records, active means well fitted curve in the direction sought with a large enough effect; inconclusive means small, poorly fitted or top-dose-only effect, or another doubt; inactive means no such curve, though single readings can be large; an effect the other way counts as inactive or inconclusive.

Assay [1] is described as follows: qHTS assay for measurement of the activity of small molecule inhibitors on Zika virus induced Caspase-3 activity in human iPSC derived neural progenitor cells (hNPCs) (AID 1224857). Further: nearly all actives have a fitted effect of over 65% in size. The method in brief:
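Zika virus (2 FFU/cell) infection of human iPSC-derived NPCs, 6 h, following 1 h compound preincubation. Read-out: Caspase-Glo 3/7 luminescence.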
On the technique in general: Quantitative high-throughput screening tests each substance at several concentrations.

Assay [2] can be described thus: qHTS assay for measurement of the activity of small molecule inhibitors on Zika virus induced Caspase-3 activity in human astrocytoma cells (AID 1224859). The method in brief: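 Caspase activation in ZIKV-infected SNB-19 cells (2 FFU/cell, 6 h) measured by Caspase-Glo 3/7 luminescence after 30 min RT; compound pre-incubated 1 h; normalised to uninfected and infected controls.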

A short description of assay [3]: qHTS Screen of the MIPE 4.0 Collection Against Ewings Sarcoma (RDES) (AID 1259252). Further: nearly all actives have a fitted effect of over 35% in size. Further: potency means the concentration at half of the fitted maximal effect. The method in brief:
(§1)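 Dose series incubated 48 h with cells in RPMI plus 5% FBS, glutamine and penicillin/streptomycin; cell viability then quantified via CellTiter-Glo.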

Assay [4] is described as follows: qHTS Screen of the MIPE 4.0 Collection Against Ewings Sarcoma (EW8) (AID 1259255). Further: nearly all actives have a fitted effect of over 35% in size. Further: potency means the concentration at half of the fitted maximal effect. The method in brief:
as §1

The nature of assay [5]: qHTS Screen of the MIPE 4.0 Collection Against Ewings Sarcoma (TC32) (AID 1259256). Further: nearly all actives have a fitted effect of over 45% in size. Further: potency means the concentration at half of the fitted maximal effect. The method in brief:
as §1

The nature of assay [6]: Identifying Small Molecule Inhibitors of Pancreatic Cancer Stem Cells (SN12C, Adherent) (AID 1259358).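 Further: cell survival measured after 48 h of compound exposure.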 The essentials: (§2)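 Endpoint: ATP-based luminescence, 48 h drug exposure. Bortezomib at 9.2 uM final as full-kill control; DMSO vehicle as negative control; activity normalized between vehicle and cell-free wells.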
Assay [7] is described as follows: Identifying Small Molecule Inhibitors of Pancreatic Cancer Stem Cells (SN12C, Spheroid) (AID 1259360). Further: potency means the concentration at half of the fitted maximal effect. The note with it: Potency: SN12C spheroid viability. The method in brief:
(§3)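 Cytotoxicity read by CellTiter-Glo luminescence after 48 h compound exposure at 37C; percent activity scaled between DMSO-treated cells and cell-free wells. Spheroid formats used cells pre-formed 14 days in stem cell media on hydrogel.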

Assay [8] is described as follows: Identifying Small Molecule Inhibitors of Pancreatic Cancer Stem Cells (A278, Adherent) (AID 1259361). Further: nearly all actives have a fitted effect of over 35% in size. The method in brief: as §2
Assay [9] is described as follows: P-glycoprotein substrates identified in KB-8-5-11 adenocarcinoma cell line, qHTS therapeutic library screen (AID 1346987). Further: nearly all actives have a fitted effect of over 65% in size. Further: potency means the concentration at half of the fitted maximal effect. The essentials: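 KB-8-5-11, a colchicine-selected P-gp-overexpressing KB-3-1 subline, was grown without colchicine for the assay. Cells were seeded at 500 cells/well, dosed in concentration-response and incubated 72 h at 37 degree C, 5% CO2. Viability was read by CellTiter-Glo luminescence.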

Assay [10] can be described thus: NS1 protein of Zika virus - qHTS assay to identify small molecule inhibitors in human HEK 293 cells (AID 1347053). Further: nearly all actives have a fitted effect of over 55% in size. Further: potency means the concentration at half of the fitted maximal effect. The method in brief: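 HEK 293 cells, seeded 20 h at 37 C, were pretreated with compound 1 h, then infected with ZIKV MR766 (MOI = 0.5) for 24 h. NS1 was read by TR-FRET with two anti-NS1 antibodies, normalized to uninfected and infected wells.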
A short description of assay [11]: P-glycoprotein substrates identified in KB-3-1 adenocarcinoma cell line, qHTS therapeutic library screen (AID 1346986).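 Further: potency means the concentration at half of the fitted maximal effect; potency is for cytotoxicity meaning loss of cell viability; nearly all actives have a fitted effect of over 60% in size.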 The essentials: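 KB-3-1 parental and colchicine-selected P-gp-overexpressing KB-8-5-11 cells (colchicine omitted during assay), 500 cells/well, dosed in dose-response for 72 h at 37 °C; CellTiter-Glo luminescence. Cytotoxic: curve class -1.1 to -2.4, max response >50%, AC50 < 10 uM.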

Assay [12] in a line: qHTS Screen of the MIPE 4.0 Collection Against Ewings Sarcoma (TC71) (AID 1259253). Further: potency means the concentration at half of the fitted maximal effect; nearly all actives have a fitted effect of over 40% in size. The method in brief:
as §1

Assay [13] can be described thus: Identifying Small Molecule Inhibitors of Pancreatic Cancer Stem Cells (A2780, Spheroid) (AID 1259357).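 Further: potency means the concentration at half of the fitted maximal effect; compound exposure lasted 48 h before the ATP luminescence read.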 The note with it: Potency: A2780 spheroid viability. The essentials: as §3

For `COc1ccc(CC2SC(=O)NC2=O)cc1C(=O)NCc1ccc(C(F)(F)F)cc1` (stereo not given), the Potency entry in [1], in [2], in assay [3], in assay [4], in assay [5] and in assay [6] was “inactive” each time. The Potency entry in assay [7], in assay [9] and in assay [10] was “inactive” in each case. Also, the IC50 (viability decrease) entry in assay [8] is “inactive”.
`CC(C)(O)c1cc2nc(-c3cnc(N)nc3)nc(N3CCOCC3)c2s1`: the Potency result in [1] and in assay [2] was “inactive” each time. Besides, the Potency in assay [3] is 59 nM (active); in assay [4], 148 nM (active); in assay [5], 66.2 nM (active); in assay [11] it was 411 nM (active); in assay [9], 105 nM (active) and 517 nM (active).
For `Cc1c(CN2CCN(S(C)(=O)=O)CC2)sc2c(N3CCOCC3)nc(-c3cnc(N)nc3)nc12`, the Potency result in assay [1] and in assay [2] was “inactive” throughout. The Potency was 59 nM (active) in assay [3]; 66.2 nM (active) in assay [4]; 41.8 nM (active) and 291 nM (active) in assay [9].
In the case of `c1cc(-c2cnn3cc(-c4ccc(OCCN5CCCCC5)cc4)cnc23)ccn1`, the Potency result in assay [1], in assay [2] and in assay [7] was “inactive” throughout. Besides, the Potency in assay [3] was 20900 nM (active); in assay [4], 18700 nM (active); in assay [5] it was 20900 nM (active); in assay [11], 6510 nM (active); in assay [9] it was 2.35 µM (active) and 10.3 µM (active). For the same compound, the IC50 (viability decrease) in assay [8] is 26400 nM (active).
`O=C(Nc1cn[nH]c1-c1nc2ccc(CN3CCOCC3)cc2[nH]1)NC1CC1`: the Potency result in assay [1] and in assay [9] was “inactive” throughout. For the same compound, the Potency in assay [3] was 3720 nM (active); in assay [12] it was 7430 nM (active); in [4], 33.2 nM (active); in [5] it was 66.2 nM (active); in assay [11] it was 1160 nM (active); in assay [10], 9350 nM (active).
On to `CC1(C)CCC(c2ccc(Cl)cc2)=C(CN2CCN(c3ccc(C(=O)NS(=O)(=O)c4ccc(N[C@H](CCN5CCOCC5)CSc5ccccc5)c(S(=O)(=O)C(F)(F)F)c4)cc3)CC2)C1`, for which the Potency result in [2], in assay [9] and in [10] was “inactive” each time. Further, the Potency in [3] is 26400 nM (active); in assay [12], 18700 nM (active); in [4] it was 29600 nM (active); in assay [5], 5260 nM (active); in assay [13], 20900 nM (active); in [7], 16600 nM (active). In assay [8], the IC50 (viability decrease) was 23500 nM (active).
For `COc1ccc(C(=O)CC2(O)C(=O)Nc3c(Cl)ccc(Cl)c32)cc1` (stereo not given), the Potency result in assay [1] and in assay [2] was “inactive” in each case. Also, the Potency is 2350 nM (active) in assay [3]; 1480 nM (active) in assay [4]; 1660 nM (active) in assay [5]; 2.64 µM (active) and 1.16 µM (active) in [9]; 1050 nM (active) in assay [10].
Consider `Nc1ccccc1NC(=O)c1ccc(CNc2nccc(-c3cccnc3)n2)cc1`, for which the Potency entry in [1], in assay [2] and in assay [10] was “inactive” in each case. The Potency is 1320 nM (active) in [3]; 1050 nM (active) in assay [4]; 935 nM (active) in assay [5]; 2.96 µM (active) and 2.31 µM (active) in assay [9]. In addition, the IC50 (viability decrease) in assay [8] is 1180 nM (active).
In the case of `Cc1c(NC(=O)OC[C@@H]2COCCN2)cn2ncnc(Nc3ccc4c(cnn4Cc4cccc(F)c4)c3)c12`, the Potency result in assay [1] and in assay [2] was “inactive” each time. Moreover, the Potency in [3] is 166 nM (active); in [5], 935 nM (active).
In the case of `c1nc2nc(Nc3ccc(N4CCOCC4)cc3)nc(NC3CCCCC3)c2[nH]1`, the Potency result in assay [1] and in [2] was “inactive” each time. For the same compound, the Potency in assay [3] is 14800 nM (active); in [4], 2350 nM (active); in [5], 1870 nM (active); in assay [11], 1300 nM (active); in [9], 5.26 µM (active) and 632 nM (active) and 1.16 µM (active).
